Assay outcomes deposited in PubChem BioAssay by several laboratories.
dFosB act: enhances mouse delta FosB homodimer DNA binding; P13346; purified delta FosB, TAMRA-CDK5 oligo fluorescence polarization; percent of positive-control signal above neutral wells; activation, % at 25 µM; 340,000 compounds, 0.99% hits;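 active = mean activation above about 17%, with every replicate also reaching it, limit read from the data, passing the limit was not always enough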
Target sequence (P13346 whole entry, looked up): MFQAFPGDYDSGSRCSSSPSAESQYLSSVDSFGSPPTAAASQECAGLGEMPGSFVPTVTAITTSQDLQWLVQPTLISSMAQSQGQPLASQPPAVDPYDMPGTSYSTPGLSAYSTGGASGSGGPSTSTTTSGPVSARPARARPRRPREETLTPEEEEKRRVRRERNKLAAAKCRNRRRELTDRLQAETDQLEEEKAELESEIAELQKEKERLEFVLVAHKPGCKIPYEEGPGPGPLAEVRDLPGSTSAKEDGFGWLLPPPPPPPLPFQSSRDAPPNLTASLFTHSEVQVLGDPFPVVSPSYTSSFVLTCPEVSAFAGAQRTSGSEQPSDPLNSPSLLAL
HSP90 inh: HSP90 refolding inhibition in rabbit reticulocyte lysate; AID 1789; 290,000 compounds, 0.91% hits; luciferase refolding luminescence, 3 h; inhibition, % at 5.6 µM;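 active = inhibition above the screen-wide mean plus 3 SD, computed separately per campaign, cut at about 16% in these data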;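 note: inhibitors lower the luminescence because luciferase stays unfolded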
HSF1 activator: increases HSF-1 driven luciferase reporter signal. NIH3T3-HGL HSF-1 luciferase reporter, MG132, 8 h; 100% = twice DMSO control signal. activation, % at 9 µM. 300,000 compounds, 1.7% hits;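 active = mean replicate activation of at least 50% with a set share of replicates each reaching 50%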
Platelet DG rel: platelet dense granule release activity. human platelet-rich plasma, SFLLRN dense granule ATP release, luminescence. inhibition, %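 (compounds screened at 7.5 µM in platelet-rich plasma)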. 300,000 compounds, 0.22% hits. AID 1663;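 active = mean replicate score, as percent of positive control, at or above 50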
HSF1 inh: HSF1 inhibition; NIH3T3-HGL HSE-luciferase, MG132-induced, luminescence 8 h; active compounds read low; 300,000 compounds, 0.77% hits; AID 2098; activity change, negative = inhibition, % at 7.5 µM (by protocol);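 active = more than half of replicate wells show activity change below -50%, luminescence cut by over half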;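 note: luciferase reports HSF-1 transcriptional activity via heat shock element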
MPTP block: blocks calcium-induced mitochondrial swelling | inhibition, % at 10 µM | AID 602449 | 360,000 compounds, 1.4% hits | isolated mouse mitochondria, Ca2+ swelling absorbance, 30 min;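 active = inhibition of 50% or more, scaled per plate between neutral and stimulator controls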
Hits are given with their value; 0 = inactive; - = no result given. An excerpt weighted towards active compounds, which were near 4.9% of everything screened.

SMILES	dFosB act	HSP90 inh	HSF1 activator	Platelet DG rel	HSF1 inh	MPTP block
Cc1[nH]n(-c2ccccc2)c(=O)c1C(C[N+](=O)[O-])c1ccc(F)cc1 (stereo not drawn)	0	0	282	0	0	0
COCCn1c(SCC(=O)c2cc(C)n(C)c2C)nc2ccccc2c1=O	0	0	0	0	-72.3	0
COc1cccc(C=O)c1OCCN1C(=O)c2ccccc2C1=O	0	0	0	0	0	0
CCn1c2ccccc2c2cc(NC(=O)CSc3nnc(-c4cccc(Cl)c4)o3)ccc21	0	0	0	61.1	0	0
Cc1ccc(NC(=O)Cc2ccc(-n3cccc3)cc2)c(C)c1	0	0	0	0	-53	0
O=C(CN1C(=O)S/C(=C\c2ccc(F)cc2)C1=O)NCCCn1ccnc1	0	0	0	0	0	0
Cc1ccc(C(=O)N2CCN3C(=O)c4ccccc4C23c2ccc(Cl)cc2)cc1 (stereo not drawn)	0	0	0	0	0	0
N#CC1=C(N)Oc2c(ccc3ccccc23)C1c1ccsc1 (stereo not drawn)	0	0	65	0	0	0
CCOC(=O)c1sc(NC(=O)CSc2nc3ccccc3s2)c(C(=O)OCC)c1C	-	0	0	0	0	-
CSc1nnc([C@H](Cc2c[nH]c3ccccc23)NC(=O)OC(C)(C)C)o1	0	0	0	0	0	0
CSc1sc(C(=O)OC(C)C)c2c1C(=O)CC(C)(C)C2	0	0	52.8	0	0	0
C/C=C1\COC(C(=O)NCCCN2CCCC2=O)(C(F)(F)F)C=C1C=C(C)C (stereo not drawn)	0	-	0	0	0	0
COCCNC(=O)C(c1ccc(C)cc1)N(C(=O)CCC(=O)Nc1ccccn1)c1ccccc1C (stereo not drawn)	0	0	78	0	0	0
COc1ccc(C(=O)N/N=C(\c2ccccc2)c2ccccn2)cc1	0	0	100	0	0	0
Cc1ccccc1CS(=O)(=O)c1ncc(Cl)c(C(=O)Nc2ccc(F)cc2)n1	0	0	0	0	0	0
COCCn1c(C)cc(C(=O)CSc2nnc3ccccn23)c1C	0	49.8	0	0	-51.2	0
O=C(O)c1ccccc1-c1nc2ccccc2[nH]1	0	0	60	0	0	0
O=C1c2cccnc2Oc2ccc(Cl)cc2N1Cc1ccc(F)cc1	0	0	0	0	-79	0
O=C(Nc1cccn(Cc2c(Cl)cccc2Cl)c1=O)c1ccccc1Cl	0	0	89.0	0	0	0
COc1cc(/C=C2\C(=O)ON=C2c2ccccc2)cc(Cl)c1O	18.0	0	0	0	0	0
Oc1ccc2ccccc2c1N=Nc1ccc(F)cc1	104	0	0	0	0	0
COC(=O)C1NN=C(C(=O)c2ccc(Cl)cc2)C1c1ccc(OC)cc1 (stereo not drawn)	0	0	54	0	0	0
Cc1ccc2[nH]c(-c3ccccc3)cc(=O)c2c1	0	0	0	0	0	0
Cc1ccccc1NS(=O)(=O)c1ccc2c(c1)NC(=O)CO2	0	0	60.6	0	0	0
Cc1ccc2cc(CN(CCc3ccccc3)C(=S)NCCCN(C)C)c(=O)[nH]c2c1	0	0	0	0	0	0
SMILES	dFosB act	HSP90 inh	HSF1 activator	Platelet DG rel	HSF1 inh	MPTP block
CN1CCN(c2ccc(NC(=O)c3ccc(-c4ccc(Br)cc4)o3)cc2)CC1	41	0	0	0	0	0
Cc1csc(CNc2ncnc3ccc(-c4cccc(Cl)c4)cc23)c1	0	-	-	-	-	0
C/C(=N\n1nnnc1Nc1ccccc1)c1ccc(N)cc1	-	0	116.9	0	0	-
Cc1ccc(O)c(C(=O)/C=C/c2ccc3c(c2)OCCCO3)c1	0	0	447.6	0	0	0
CN(C)CCCN(C(=O)c1ccc(S(=O)(=O)N2CCc3ccccc3C2)cc1)c1nc2ccc(F)cc2s1	69	0	0	0	0	0
c1coc(C2=NC(c3ccco3)C(c3ccco3)N2)c1 (stereo not drawn)	0	-	-	-	-	0
COc1ccccc1C(=O)NCC1(c2ccccc2)CCCC1	0	0	0	0	0	0
CC(C)(C)N1C(=O)[C@H]2[C@@H](c3ccc(Br)cc3)N3C(=O)N(c4cccc(Cl)c4)C(=O)[C@@]3(Cc3ccccc3)[C@H]2C1=O	0	-	0	0	0	0
O=C(Nc1cccn(Cc2c(Cl)cccc2Cl)c1=O)c1ccc(Cl)cc1Cl	0	0	0	0	0	0
COc1cccc(-c2nc3ccc(O)cc3c(=O)o2)c1	0	0	0	51.9	0	0
COc1ccc(NC(=O)c2cn3c(nc4ccccc43)c(C#N)c2C)cc1	0	0	0	0	0	0
CCc1ccc(S(=O)(=O)NC(=S)NC2CCCCC2)cc1	0	0	0	0	0	0
CCCN1CCC(NC(=S)Nc2ccc([N+](=O)[O-])cc2)CC1	0	0	0	0	0	0
